This is one part of a sample in which hits are shown more often than they occur.
Methyltransferases = Primary Screen for Target Class Profiling of Small Molecule Inhibitors of Methyltransferases | calls only at 40 µM | actives 3.9% (n = 25,000) | purified enzyme, MTase-Glo SAH luminescence; active compounds read low; call rule not given here
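Each enzyme was assayed with SAM and its substrate. SAH formation detected by MTase-Glo luminescence; single-point 40 uM screen[…].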
MTase-Glo counter = counter-screen for methyltransferase inhibitors: coupling enzymes without methyltransferase. MTase-Glo coupled enzymes, SAH conversion luminescence, no MTase. Potency, µM (series often up to 57.3 µM), without a hit: top-dose activity change, negative = inhibition, actives largely listed as inhibitors. shares compounds with Methyltransferases. actives 6% (n = 180); active means well fitted inhibition curve with a large enough effect; further: potency means the concentration at half of the fitted maximal effect
Starred values were filed as active, the others as inactive; [ ] = remark or other dose. On the % scale 0 is the no-effect control and ±100 the full control effect.

How did COc1ccccc1-c1cc([C@H]2CN3CC[C@H]2C[C@@H]3CNS(=O)(=O)c2ccccc2)n(C)n1 do in these assays?
Methyltransferases: inactive

Results for CCOc1ccc(C2c3cccn3-c3ccccc3CN2C(=O)NCCCOC)cc1 (stereo unspecified) ?
Methyltransferases: inactive

Results for CCOc1ccc(C2c3cccn3-c3ccccc3CN2C(=O)Nc2ccccc2C(=O)OC)cc1 (stereo unspecified) ?
Methyltransferases: inactive

What do the screens show for `CCOC(=O)c1ccc(NC(=O)N2Cc3ccccc3-n3cccc3C2c2ccccc2Cl)cc1` (stereo unspecified)?
Methyltransferases: inactive

What do the screens show for `CCOc1ccc(C2c3cccn3-c3ccccc3CN2C(=O)Nc2cc(Cl)ccc2C)cc1` (stereo unspecified)?
Methyltransferases: inactive

What do the screens show for `COc1ccc(C2c3cccn3-c3ccccc3CN2C(=O)Nc2ccc(C)cc2C)cc1OC` (stereo unspecified)?
Methyltransferases: inactive

Results for O=C(Nc1ccccc1C(F)(F)F)N1Cc2ccccc2-n2cccc2C1c1cccs1 (stereo unspecified) ?
Methyltransferases: inactive

How did CCOc1ccc(NC(=O)N2Cc3ccccc3-n3cccc3C2CC)cc1 (stereo unspecified) do in these assays?
Methyltransferases: inactive

How did CCOc1ccccc1NC(=O)N1Cc2ccccc2-n2cccc2C1c1cc(F)cc(F)c1 (stereo unspecified) do in these assays?
Methyltransferases: inactive

Results for C=C[C@H]1CN2CC[C@H]1C[C@@H]2CNC(=O)Nc1ccc(Br)cc1 ?
Methyltransferases: active; MTase-Glo counter: -29.6%[85.7 µM]

Results for CCC1c2cccn2-c2ccccc2CN1C(=O)Nc1ccc(OC)c(OC)c1 (stereo unspecified) ?
Methyltransferases: inactive

How did CNc1ccc2oc(C[C@H]3O[C@@]4(CC[C@H]3C)O[C@H]([C@H](C)C(=O)c3ccc[nH]3)[C@H](C)C[C@H]4C)nc2c1C(=O)O do in these assays?
Methyltransferases: active

Results for CCC1c2cccn2-c2ccccc2CN1C(=O)Nc1cccc(Cl)c1 (stereo unspecified) ?
Methyltransferases: inactive

Results for COc1ccc(NC(=O)N2Cc3ccccc3-n3cccc3C2c2ccc(SC)cc2)cc1OC (stereo unspecified) ?
Methyltransferases: inactive

How did Cc1ccccc1C1c2cccn2-c2ccccc2CN1C(=O)Nc1ccccc1F (stereo unspecified) do in these assays?
Methyltransferases: inactive

What do the screens show for `Cc1nnc2n1-c1sc(CCc3ccc(CC(C)C)cc3)cc1C(c1ccccc1Cl)=NC2C` (stereo unspecified)?
Methyltransferases: active

Results for CCOc1ccc(C2c3cccn3-c3ccccc3CN2C(=O)Nc2cc(C)cc(C)c2)cc1 (stereo unspecified) ?
Methyltransferases: inactive

Results for CS(=O)(=O)NC[C@H]1C[C@@H]2CCN1C[C@@H]2CN1CCc2ccccc2C1 ?
Methyltransferases: inactive

What do the screens show for `CC(C)C1c2cccn2-c2ccccc2CN1C(=O)Nc1ccc(Br)cc1F` (stereo unspecified)?
Methyltransferases: inactive

Results for COc1cccc(NC(=O)N2Cc3ccccc3-n3cccc3C2c2cccc(Cl)c2)c1 (stereo unspecified) ?
Methyltransferases: inactive

How did C=C[C@H]1CN2CC[C@H]1C[C@@H]2[C@@H](O)c1ccnc2ccccc12 do in these assays?
Methyltransferases: inactive

What do the screens show for `CCOC(=O)CNC(=O)N1Cc2ccccc2-n2cccc2C1c1ccc(C(C)C)cc1` (stereo unspecified)?
Methyltransferases: inactive

Results for COc1ccc(NC(=O)N2Cc3ccccc3-n3cccc3C2c2cccc(C)c2)cc1 (stereo unspecified) ?
Methyltransferases: inactive

Results for CC1Oc2cc3c(-c4c(O)cc(O)c5c(O)c6c(cc45)OC(C)C(C)C6=O)c(O)cc(O)c3c(O)c2C(=O)C1C (stereo unspecified) ?
Methyltransferases: active

How did COCCCNC(=O)N1Cc2ccccc2-n2cccc2C1c1ccc(F)cc1 (stereo unspecified) do in these assays?
Methyltransferases: inactive

Results for Oc1ccc2c(c1)C13CCCC[C@H]1[C@@H](C2)N(CC1CCC1)CC3 ?
Methyltransferases: active

How did Cn1nc(-c2cccs2)cc1[C@H]1CN2CC[C@H]1C[C@@H]2CNC(=O)C1CCCCC1 do in these assays?
Methyltransferases: inactive

How did CC[C@H]1CN2CC[C@H]1C[C@@H]2CNCc1ccc(-c2ccccc2)cc1 do in these assays?
Methyltransferases: active; MTase-Glo counter: 2.4%[85.7 µM]

Results for COCCCNC(=O)N1Cc2ccccc2-n2cccc2C1c1ccc(SC)cc1 (stereo unspecified) ?
Methyltransferases: inactive

What do the screens show for `COc1cc(OC)c(NC(=O)N2Cc3ccccc3-n3cccc3C2c2ccccc2)cc1Cl` (stereo unspecified)?
Methyltransferases: inactive

What do the screens show for `COc1ccc(NC(=O)N2Cc3ccccc3-n3cccc3C2c2cccc(C)c2)c(OC)c1` (stereo unspecified)?
Methyltransferases: inactive

Results for CCc1ccc(C2c3cccn3-c3ccccc3CN2C(=O)NCc2ccccc2)cc1 (stereo unspecified) ?
Methyltransferases: inactive

Results for CCC1c2cccn2-c2ccccc2CN1C(=O)Nc1cc(C)cc(C)c1 (stereo unspecified) ?
Methyltransferases: inactive

Results for CCOC(=O)c1ccc(NC(=O)N2Cc3ccccc3-n3cccc3C2c2cccc(Cl)c2)cc1 (stereo unspecified) ?
Methyltransferases: inactive

How did CCOc1ccc(C2c3cccn3-c3ccccc3CN2C(=O)Nc2ccc(C)cc2)cc1 (stereo unspecified) do in these assays?
Methyltransferases: inactive

What do the screens show for `Cc1cccc(C2c3cccn3-c3ccccc3CN2C(=O)Nc2ccccc2C)c1` (stereo unspecified)?
Methyltransferases: inactive
